Measured values from PubChem BioAssay (NCI).
This is part of a sample that, as a whole, favours compounds with a hit. Of some 83,000 tested, about 20% had one in any assay.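 The test compound was applied at a single concentration to cells in 96-well plates for 48 hours, and percent growth was recorded.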 Activity calls are given as the source filed them. Rule for the calls: active = growth percent below 10; inactive = the rest.

Columns and labels:
Assay in all cases: NCI-60 one-dose screen, 48 h (100 = growth as untreated, 0 = no growth, -100 = all killed)
Details in all cases: 10 µM unless noted
NCI-H23 lung = test system: NCI-H23 lung
NCI-H226 lung = test system: NCI-H226 lung
NCI-H322M lung = test system: NCI-H322M lung
HOP-62 NSCLC = test system: HOP-62 NSCLC
NCI-H460 lung = test system: NCI-H460 lung
HOP-92 NSCLC = test system: HOP-92 NSCLC
NCI-H522 lung = test system: NCI-H522 lung
A549/ATCC NSCLC = test system: A549/ATCC NSCLC
786-0 renal = test system: 786-0 renal
COLO 205 colon = test system: COLO 205 colon

Measured: growth

CCN(CC)CCCC(C)N/C(=C1\C(=O)NC(=O)\C1=C(/NC(C)CCCN(CC)CC)c1cccc(OC)c1)c1cccc(OC)c1 (stereo not given)
active: NCI-H23 lung -22% | NCI-H226 lung -21.3% | NCI-H322M lung -49.6% | HOP-62 NSCLC -6.86% | NCI-H460 lung -38.1% | HOP-92 NSCLC -1.22% | NCI-H522 lung -74.9% | A549/ATCC NSCLC -52.9% | 786-0 renal 9.02% | COLO 205 colon -62.9%

COC(=O)[C@H](C(C)C)n1c(=O)c2cc(OC)c(OC)cc2c2cnc3[nH]ccc3c21
inactive: NCI-H23 lung 62.1% | NCI-H226 lung 46.4% | NCI-H322M lung 48.5% | HOP-62 NSCLC 45.8% | NCI-H460 lung 41.2% | HOP-92 NSCLC 13.7% | NCI-H522 lung 62.8% | A549/ATCC NSCLC 40.7% | 786-0 renal 52.9% | COLO 205 colon 57.5%

C=C1C(=O)O[C@H]2[C@H]1CC/C(Cn1cc(Cn3ccc4cc(Cl)ccc43)nn1)=C\CC[C@@]1(C)O[C@@H]21
inactive: NCI-H23 lung 13.1% | NCI-H226 lung 61.4% | NCI-H322M lung 76.6% | HOP-62 NSCLC 75.7% | NCI-H460 lung 64.2% | A549/ATCC NSCLC 48.5%
active: HOP-92 NSCLC -61.6% | NCI-H522 lung -76% | 786-0 renal -71.4% | COLO 205 colon -82.3%

CC(=O)Nc1ccc2c(c1)c(NC(C)=O)nn2C(=O)Nc1ccc(Cc2ccccc2)cc1
inactive: NCI-H23 lung 26.8% | NCI-H226 lung 62.7% | NCI-H322M lung 75.1% | HOP-62 NSCLC 44.3% | NCI-H460 lung 76.4% | NCI-H522 lung 76.3% | A549/ATCC NSCLC 92.1% | 786-0 renal 67.9% | COLO 205 colon 102%
active: HOP-92 NSCLC -42.8%

COc1ccc(C(=O)COc2ccc(/C=C3\Oc4ccc(Cl)cc4C3=O)cc2)cc1
inactive: NCI-H23 lung 67.6% | NCI-H226 lung 92% | NCI-H322M lung 96.6% | HOP-62 NSCLC 100% | NCI-H460 lung 111% | HOP-92 NSCLC 48.9% | NCI-H522 lung 80.5% | A549/ATCC NSCLC 95.1% | 786-0 renal 106% | COLO 205 colon 96%

O=S(=O)(Nc1ccc(F)c(Cl)c1)c1ccc(-c2cnc(C3CC3)o2)cc1
active: NCI-H522 lung -11.5% | COLO 205 colon -6.19%
inactive: NCI-H23 lung 24.8% | NCI-H226 lung 47.1% | NCI-H322M lung 45.7% | HOP-62 NSCLC 33.1% | NCI-H460 lung 10.5% | HOP-92 NSCLC 42% | A549/ATCC NSCLC 21.4% | 786-0 renal 43.2%

Cc1ccccc1CCO
inactive: NCI-H23 lung 100% | NCI-H226 lung 93.7% | NCI-H322M lung 90.8% | HOP-62 NSCLC 89.1% | NCI-H460 lung 105% | HOP-92 NSCLC 104% | NCI-H522 lung 76.2% | A549/ATCC NSCLC 85.4% | 786-0 renal 100% | COLO 205 colon 92.7%

CCOC(=O)c1nc(Nc2cc(C)[nH]n2)c2ccccc2n1
inactive: NCI-H23 lung 95.1% | NCI-H226 lung 81% | NCI-H322M lung 90.7% | HOP-62 NSCLC 103% | NCI-H460 lung 79.7% | HOP-92 NSCLC 86.3% | NCI-H522 lung 92.2% | A549/ATCC NSCLC 96.5% | 786-0 renal 82.6% | COLO 205 colon 104%

CC/C(Cc1ccccc1)=C(\c1ccc(OCCN2CCCC2)cc1)c1ccc(OC(C)=O)cc1
inactive: NCI-H23 lung 80.6% | NCI-H226 lung 93% | NCI-H322M lung 86.5% | HOP-62 NSCLC 94.5% | NCI-H460 lung 42.9% | HOP-92 NSCLC 78.8% | NCI-H522 lung 83.2% | A549/ATCC NSCLC 78.4% | 786-0 renal 82.3%
active: COLO 205 colon 7.7%

COc1cc(-c2cnc3nonc3n2)c(OC)c2c1OCO2
inactive: NCI-H23 lung 95.4% | NCI-H226 lung 95.6% | NCI-H322M lung 90.9% | HOP-62 NSCLC 101% | NCI-H460 lung 102% | HOP-92 NSCLC 97.9% | NCI-H522 lung 78.7% | A549/ATCC NSCLC 94.1% | 786-0 renal 104% | COLO 205 colon 113%

COc1ccc(-c2cn3c(ccc4ccccc43)n2)cc1
inactive: NCI-H23 lung 97.5% | NCI-H226 lung 88% | NCI-H322M lung 87.3% | HOP-62 NSCLC 80.6% | NCI-H460 lung 97.7% | HOP-92 NSCLC 92.1% | NCI-H522 lung 87.5% | A549/ATCC NSCLC 107% | 786-0 renal 111% | COLO 205 colon 112%

CCOC(=O)c1ccc2c(c1)nc(/C=C/c1ccc(Cl)cc1)n2-c1cc(C(C)(C)C)[nH]n1
inactive: NCI-H23 lung 77.6% | NCI-H226 lung 44.5% | NCI-H322M lung 48.7% | HOP-62 NSCLC 43.1% | NCI-H460 lung 59% | HOP-92 NSCLC 48.2% | NCI-H522 lung 52.2% | A549/ATCC NSCLC 32.8% | 786-0 renal 42.7% | COLO 205 colon 62.5%

COc1cc(/C=N\NC(=O)CN2CCN(c3cc4c(cc3F)c(=O)c(C(=O)N/N=C/c3ccc(O)c(OC)c3)cn4C3CC3)CC2)ccc1O
inactive: NCI-H23 lung 53.7% | NCI-H226 lung 70.5% | NCI-H322M lung 31.7% | HOP-62 NSCLC 73.1% | NCI-H460 lung 67% | HOP-92 NSCLC 70.9% | NCI-H522 lung 18.9% | A549/ATCC NSCLC 66.9% | 786-0 renal 92.4%
active: COLO 205 colon -9.77%

CCCCCCCCCCCCCCCC(=O)OCC1OC(n2cnc3c(=S)nc(N)[nH]c32)C(OC(=O)CCCCCCCCCCCCCCC)C1OC(=O)CCCCCCCCCCCCCCC (stereo not given)
inactive: NCI-H23 lung 66.2% | NCI-H226 lung 76.7% | NCI-H322M lung 72.2% | HOP-62 NSCLC 47.8% | NCI-H460 lung 63.4% | HOP-92 NSCLC 56% | NCI-H522 lung 66.1% | A549/ATCC NSCLC 74.3% | 786-0 renal 61% | COLO 205 colon 90%
